Measurements: PubChem BioAssay AID393 (SGCOxCompounds, 2006)
Activity calls are given as the source filed them. No rule for the calls is given here.

Molecular target: Serine/threonine-protein kinase pim-1 (Homo sapiens) (UniProt P11309)
Assay: compound-induced PIM1 thermal stabilization – biophysical, human, melting temperature shift (AID 393)
Settings: Thermal shift assay, stronger effect = higher value; at 10 µM, protein 2 µM, buffer 10 mM PIPES, pH 6.5, NaCl 150 mM unless noted

Sequence of Serine/threonine-protein kinase pim-1 (Homo sapiens) (P11309 whole entry, looked up): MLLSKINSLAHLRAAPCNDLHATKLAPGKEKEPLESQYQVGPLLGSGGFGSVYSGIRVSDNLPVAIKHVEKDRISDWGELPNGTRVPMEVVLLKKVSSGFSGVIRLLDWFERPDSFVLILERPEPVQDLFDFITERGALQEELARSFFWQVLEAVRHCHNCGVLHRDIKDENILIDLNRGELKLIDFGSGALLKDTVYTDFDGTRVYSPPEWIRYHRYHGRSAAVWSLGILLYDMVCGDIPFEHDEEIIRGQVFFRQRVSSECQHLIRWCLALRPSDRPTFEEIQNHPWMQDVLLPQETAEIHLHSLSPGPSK

Tm shift, active:
COc1cc(/C=C/C(=O)CC(=O)/C=C/c2ccc(O)c(OC)c2)ccc1O 4.2 Celsius [at 10 µM, protein 2 µM, buffer 10 mM Na Citrate, pH 6.5, NaCl 150 mM]
CCOc1c(Br)ccc2c1sc1nc[nH]c(=O)c12 3.5 Celsius
COc1cncc(-c2cnc3ccc(NC4CCOCC4)nn23)c1 3.31 Celsius
